Assay outcomes (PubChem BioAssay)
Many of the other results were omitted from the sample, so hits are more common in it than they were.
HIV RNase H inh-1 = blocks HIV-1 RNase H cleavage of RNA/DNA duplex | RT-RNase H RNA/DNA duplex cleavage, fluorescence | P04585 | 65,000 compounds, 1.9% hits | inhibition, % at 10 µM; in the data active = inhibition above about 50%
HIV RNase H inh-2 = confirmation of HIV-1 reverse transcriptase RNase H inhibitors. shares compounds with HIV RNase H inh-1. Recombinant RT RNase H, fluorescent RNA/DNA duplex cleavage. inhibition, % at 10 µM. 1,000 compounds, 39% hits; in the data active = inhibition above about 48%; inconclusive = no clear call, values can overlap the other calls
Numbers stand for hits; i = inactive; ? = inconclusive.

SMILES	HIV RNase H inh-1	others
CCCCCCn1c(-c2ccco2)nc2oc3cc(OC)ccc3c(=O)c2c1=O	i
COC(=O)c1ccc2c(=O)n(Cc3ccco3)c(SCC(=O)Nc3ccc(C)c(Cl)c3)nc2c1	85.4	HIV RNase H inh-2=75.8
Cc1cc(SCC(N)=O)nc(SCC(=O)c2ccccc2)n1	i
COc1c(S(=O)(=O)N2CCCCC2)ccc2c(S(=O)(=O)N3CCCCC3)cccc12	i
CCN(Cc1ccncc1)S(=O)(=O)c1ccc(C(C)=O)cc1	i
O=C(Nc1nc(-c2ccncc2)cs1)c1ccco1	58.6	HIV RNase H inh-2=55.7
Cc1nc2ccc(C(C(F)(F)F)(C(F)(F)F)C(F)(F)F)cc2[nH]1	i
CCOC(=O)N1CCN(S(=O)(=O)Cc2ccccc2)CC1	i
O=C(COc1ccc(Cl)cc1Cl)NC1CCSC1=O (stereo unspecified)	i
CCOc1cc(S(=O)(=O)NCc2ccco2)c(OCC)cc1-n1cnnn1	i
CCOC(=O)N(c1ccccc1)P1(=S)OCCO1	88.4	HIV RNase H inh-2=57.5
Cc1ccc2[nH]c(=O)c3cc(C(=O)N4CCN(C(=O)c5ccco5)CC4)sc3c2c1	i
COc1ccc(C(c2nnnn2CCc2ccccc2)N2CCN(C)CC2)cc1OC (stereo unspecified)	i
COCC(C)n1c(C)cc(C(=O)COC(=O)c2ccc(N3CCCC3=O)cc2)c1C (stereo unspecified)	i
CS(=O)(=O)N1CCN(c2nc(-c3ccccc3)cs2)CC1	i
CCSc1ccccc1C(=O)N1CCN(c2ccccc2F)CC1	i
C=CCOC(=O)C1=C(C)Nc2nc3ccccc3n2C1c1ccncc1 (stereo unspecified)	i
CCOC(=O)N1CCC(NC(=O)C(NS(=O)(=O)c2ccc3c(c2)CCN3C(C)=O)C(C)C)CC1 (stereo unspecified)	i
CCOC(=O)CSc1nc2ccccc2c(=O)n1CC1CCC(C(=O)NCc2ccco2)CC1 (stereo unspecified)	i
CCOC(=O)CSc1nc2cc(C(=O)N3CCC(C(N)=O)CC3)ccc2c(=O)n1-c1ccccc1	i
c1ccc(Cn2ncc3ccccc32)cc1	i
CCC(CC)c1nnc(NC(=O)c2c(-c3ccccc3)noc2C)s1	83.7	HIV RNase H inh-2=i
CCOc1ccccc1C(=O)N1CCN=C1SCc1cccnc1	i
Cc1onc(-c2ccccc2)c1C(=O)Nc1sc2c(c1C(N)=O)CCC2	i
O=C(Cn1c(=O)sc2ccccc21)Nc1ccc(S(=O)(=O)N2CCCC2)cc1	i
SMILES	HIV RNase H inh-1	others
Cc1cc(NC(=O)c2ccc3c(c2)C(=O)N(C2CCCCC2)C3=O)no1	64.4	HIV RNase H inh-2=i
CCCCCCOC(=O)Sc1nc2ccccc2o1	i
COc1ccc(Cc2nn3c(-c4ccccc4Br)nnc3s2)cc1	i
COc1cccc(-c2nnc3sc(C4CCCCC4)nn23)c1	i
CNC(=O)N(c1ccccc1)c1ccccc1	i
C#CC1(O)CC(C)N(C)C(C)C1 (stereo unspecified)	i
O=C(NCc1cccs1)c1cc(-c2cccs2)on1	i
COc1ccc(-n2c(=S)[nH]c3cc(C(=O)NCc4ccco4)ccc3c2=O)cc1OC	i
O=C(NC1CCCC1)c1ccc2nc(-c3ccco3)c(-c3ccco3)nc2c1	82.8	HIV RNase H inh-2=i
Cn1cnnc1SCC(=O)Nc1sc2c(c1C(N)=O)CCC2	75.4	HIV RNase H inh-2=i
CCOc1ccccc1NC(=O)c1ccccc1-c1nc(-c2ccccc2OC)no1	i
CCCOc1ccc(C(=O)Nn2c(C)nc3ccccc3c2=O)cc1	72.1	HIV RNase H inh-2=i
Fc1ccc(-n2[nH]nnc2=S)cc1N1CCCC1	63.4	HIV RNase H inh-2=i
Nn1cnn(Cc2ccccc2)c1=S	73.4	HIV RNase H inh-2=?
CCCCOc1ccc(CNn2c(C)nc3ccccc3c2=O)cc1	i
Cc1c(NC(=O)OCCNC(=O)Nc2ccccc2)sc(=S)n1C	i
CC(=O)N1CCc2cc(S(=O)(=O)NC(CC(C)C)C(=O)Nc3cc(C(=O)O)ccc3C)ccc21 (stereo unspecified)	61.3	HIV RNase H inh-2=i
CCOC(=O)Cc1nnc2c(Nc3ccc(Cl)cc3)nc3nonc3n12	i
O=C1c2ccccc2C(=O)N1c1ccc(-c2nc3ccccc3o2)cc1	i
CC(=O)N(Cc1cc(=O)[nH]c2ccccc12)c1ccccc1	i
COc1ccc(C(c2nnnn2C2CCCC2)N2CCc3ccccc3C2)cc1OC (stereo unspecified)	i
CCOC(=O)N1CCN(C(=O)CSc2nc3c(cnn3-c3ccc(Cl)cc3)c(=O)[nH]2)CC1	i
Cc1cc(C)c2nc(Nc3nc(C)cc(=O)[nH]3)nc(C)c2c1	i
COc1ccc2[nH]cc(CCN(C)C)c2c1	i
COc1ccc2[nH]cc(CCN=C3SCC(=O)N3C)c2c1	79.2	HIV RNase H inh-2=i
SMILES	HIV RNase H inh-1	others
O=C(Nc1nc2c(s1)CCCC2)c1cccs1	i
Cc1cccc(-n2ncc3c(Nc4ccc(F)cc4)ncnc32)c1	i
Cc1ccc(Cl)cc1N1CCN(C(=O)c2cc3c(=O)n(C)c4ccccc4c3n2C)CC1	i
Cc1noc(C(=O)Nc2sc3c(c2C#N)CCC3)c1Cl	66.6	HIV RNase H inh-2=i
COc1cccc(/C(O)=C2/C(=O)C(=O)N(CCN3CCOCC3)C2c2cccs2)c1 (stereo unspecified)	i
Cn1c(=O)c(C(=O)CSc2nncs2)c(N)n(Cc2ccccc2)c1=O	i
CCCc1nnc(NC(=O)Cn2c(=O)oc3ccccc32)s1	77.2	HIV RNase H inh-2=i
CCOc1ccccc1NC(=O)N1CCC(NC(=O)c2ccccc2C)CC1	i
Cc1ccc(/C=c2\sc3nc(-c4ccco4)nn3c2=O)o1	i
O=C(Nc1nc(-c2cc3ccccc3oc2=O)cs1)c1ccco1	i
Oc1c(C(c2ccco2)N2CCN(C(c3ccccc3)c3ccccc3)CC2)sc2ncnn12 (stereo unspecified)	i
CCOC(=O)N1CCN(C(=O)CSc2ccccc2)CC1	i
COc1ccccc1-n1c(=O)c2c3c(sc2n2c(SC)nnc12)CCC3	i
O=C(c1cc2c(=O)oc3ccccc3c2s1)N1CCN(c2ccccn2)CC1	i
COC(=O)C1Sc2[nH]c(=O)sc2C(c2ccc(Cl)cc2)C1C(=O)OC (stereo unspecified)	i
Cc1cccc(NC(=O)CCN2C(=O)C3C4C=CC(C4)C3C2=O)n1 (stereo unspecified)	i
COC(=O)c1ccc(CSc2nc3c(cnn3-c3ccc(F)cc3)c(=O)[nH]2)o1	i
COCCNC(=O)CSc1nc2cc(OC)c(OC)cc2c(=O)n1Cc1ccco1	i
COc1ccc(Br)cc1C1SCCN1S(C)(=O)=O (stereo unspecified)	i
CCn1c(-c2c[nH]c3ccccc23)n[nH]c1=S	i
CCn1c(SCC(=O)Nc2nccs2)nnc1-c1cc2cccc(OC)c2o1	i
Cc1cc(C(=O)Nc2sc3c(c2C#N)CCC(C)C3)no1 (stereo unspecified)	i
CCCn1c(SCC(=O)N2CCN(S(=O)(=O)c3ccc(Cl)cc3)CC2)n[nH]c1=O	i
CC(=O)Nc1c(Cl)n(C(C)=O)c2ccccc12	i
Cc1cc(C)n2nc(Nc3ccccc3)cc2n1	i
CC(C)CNC(=O)c1cccc(NC(=O)C2CCCO2)c1 (stereo unspecified)	i
Cc1ccc2cc(CCNC(=O)CC(C)C)c(=O)[nH]c2c1	i
